# Where “and” joins values, the source holds several entries; their conditions need not be identical. Equal entries are not always repeated. Inconclusive results are not listed. Entries that show only a call come without a potency. A number with no mark means an inactive call. Calls of active or inactive are those of the source. Calls come from the whole dose curve; as a rule, active = well fitted inhibition curve with a large enough effect; inconclusive = small, poorly fitted or top-dose-only effect; inactive = flat fitted curve, though single readings scatter.
# Columns and labels:
# [1] = system: PC26; assay: qHTS profiling for inhibitors of Plasmodium falciparum proliferation (AID 504749); settings: P. falciparum in erythrocytes, SYBR Green DNA, 72 h; series mostly up to 28.7 µM
# Outline: (§1)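 Quantitative HTS: compounds pinned into medium, infected erythrocytes added (0.3% parasitemia, 2.5% hematocrit), 72 h culture at 37 C under 5% CO2. Saponin/Triton lysis with SYBR Green I, overnight RT, then fluorescence read.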
# [2] = system: PC49; assay: as above; settings: P. falciparum in erythrocytes, SYBR Green DNA, 72 h; series mostly up to 28.7 µM
# Outline: as §1
# [3] = system: SC27B; assay: as above; settings: P. falciparum in erythrocytes, SYBR Green DNA, 72 h; series mostly up to 28.7 µM
# Outline: as §1
# [4] = system: TAB109; assay: as above; settings: P. falciparum in erythrocytes, SYBR Green DNA, 72 h; series mostly up to 28.7 µM
# Outline: as §1
# [5] = system: TAB113; assay: as above; settings: P. falciparum in erythrocytes, SYBR Green DNA, 72 h; series mostly up to 28.7 µM
# Outline: as §1
# [6] = system: TAB165; assay: as above; settings: P. falciparum in erythrocytes, SYBR Green DNA, 72 h; series mostly up to 28.7 µM
# Outline: as §1
# [7] = system: W2; assay: as above; settings: P. falciparum in erythrocytes, SYBR Green DNA, 72 h; series mostly up to 28.7 µM
# Outline: as §1
# [8] = system: CRL-7250; assay: Cytotoxic Profiling of Annotated Libraries Using Quantitative High-Throughput Screening (AID 1296008); settings: Five cell lines viability, CellTiter-Glo ATP luminescence, 48-72 h; max response: active compounds read low
# Outline: (§2)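 Compounds were pin-transferred onto cells and incubated 48 or 72 hr at 37 degree Celsius, 95% humidity. CellTiter-Glo was added, plates sat 10 min at room temperature, then ATP-coupled luminescence was imaged as the viability read-out.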
# [9] = system: HEK293; assay: as above; settings: Five cell lines viability, CellTiter-Glo ATP luminescence, 48-72 h; max response: active compounds read low
# Outline: as §2
# [10] = system: HaCat; assay: as above; settings: Five cell lines viability, CellTiter-Glo ATP luminescence, 48-72 h; max response: active compounds read low
# Outline: as §2
# Note: nearly all actives have a fitted effect of over 60% in size.
# Potency is the fitted concentration of half-maximal effect.
structure (smiles),measurement,setting,value
NC(=O)c1ccccc1O,Potency,[1],inactive
same,Potency,[2],inactive
same,Potency,[3],inactive
same,Potency,[4],inactive
same,Potency,[5],inactive
same,Potency,[6],inactive
same,Potency,[7],inactive
same,max response,[8],2.66%
same,outcome,[9],inactive
CCCCC(CC)COC(=O)/C=C/c1ccc(OC)cc1 (stereo unspecified),Potency,[1],inactive
same,Potency,[2],inactive
same,Potency,[3],inactive
same,Potency,[4],inactive
same,Potency,[5],inactive
same,Potency,[6],inactive
same,Potency,[7],inactive
same,max response,[8],-9.77%
same,max response,[9],-2.18%
Cc1cccc(C)c1NC(=O)CN1CCCCCC1,Potency,[1],inactive
same,Potency,[2],inactive
same,Potency,[3],inactive
same,Potency,[4],inactive
same,Potency,[5],inactive
same,Potency,[6],inactive
same,outcome,[8],inactive
same,max response,[9],2.2%
COc1ccc2c(c1)c1c3n2CCN(C)C3=NCC1,Potency,[1],inactive
same,Potency,[2],inactive
same,Potency,[3],inactive
same,Potency,[4],inactive
same,Potency,[5],inactive
same,Potency,[6],inactive
same,Potency,[7],inactive
same,outcome,[8],inactive
same,max response,[9],3.32%
CC(=O)N[C@@H](CCC(=O)O)C(=O)O,Potency,[1],inactive
same,Potency,[2],inactive
same,Potency,[3],inactive
same,Potency,[4],inactive
same,Potency,[5],inactive
same,Potency,[6],inactive
same,Potency,[7],inactive
same,max response,[8],2.81%
same,max response,[9],-7.38%
CN1CCC(OC(c2ccccc2)c2ccccc2)CC1,Potency,[3],inactive
same,Potency,[7],3.22 µM (active)
same,outcome,[8],inactive
same,max response,[9],-17.7%
C[C@H]1[C@H]2CC[C@H]3[C@@H]4CC=C5C[C@@H](N(C)C)CC[C@]5(C)[C@H]4CC[C@]23CN1C,max response,[8],-17.6%
same,outcome,[10],inactive
CC(C)CCCC(C)N (stereo unspecified),Potency,[1],inactive
same,Potency,[2],inactive
same,Potency,[3],inactive
same,Potency,[4],inactive
same,Potency,[5],inactive
same,Potency,[6],inactive
same,Potency,[7],inactive
same,Potency,[8],33.5 µM (active)
same,max response,[10],-0.769%
CN(C)CCN1C(=O)c2ccccc2N(C)c2ccccc21,Potency,[7],2.13 µM (active)
same,max response,[8],-7.77%
same,max response,[9],-1.88%
CC(C)(C)NC[C@H](O)COc1cccc2c1CCCC2=O,Potency,[1],inactive
same,Potency,[2],inactive
same,Potency,[3],inactive
same,Potency,[4],inactive
same,Potency,[5],inactive
same,Potency,[6],inactive
same,max response,[8],-0.218%
same,max response,[10],-26.5%
c1ccc(-c2nc[nH]c2-c2ccccc2)cc1,Potency,[1],inactive
same,Potency,[2],inactive
same,Potency,[3],inactive
same,Potency,[4],inactive
same,Potency,[5],inactive
same,Potency,[6],inactive
same,Potency,[7],inactive
same,max response,[8],-18.7%
same,max response,[10],-29.5%
CC(=O)OCC(=O)[C@H]1CC[C@H]2[C@@H]3CCC4=CC(=O)CC[C@]4(C)[C@H]3CC[C@]12C,Potency,[1],inactive
same,Potency,[2],inactive
same,Potency,[3],inactive
same,Potency,[4],inactive
same,Potency,[5],inactive
same,Potency,[6],inactive
same,max response,[8],1.7%
same,outcome,[10],inactive
CCCCCCCCCCC[C@@H](C[C@@H]1OC(=O)[C@H]1CCCCCC)OC(=O)[C@H](CC(C)C)NC=O,outcome,[8],inactive
same,outcome,[10],inactive
CCCCOC(=O)CC(CC(=O)OCCCC)(OC(C)=O)C(=O)OCCCC,max response,[8],-18.3%
same,outcome,[10],inactive
COc1ccc(C(=O)c2ccccc2)c(O)c1,Potency,[2],inactive
same,Potency,[7],13.5 µM (active)
same,max response,[8],-4.19%
same,outcome,[9],inactive
CCN1/C(=C/C=C/c2sc3ccccc3[n+]2CC)Sc2ccccc21,Potency,[1],849 nM (active)
same,Potency,[2],1.12 µM (active)
same,Potency,[3],0.282 µM (active)
same,Potency,[4],0.141 µM (active)
same,Potency,[5],141 nM (active)
same,Potency,[6],141 nM (active)
same,Potency,[7],0.0953 µM (active)
same,Potency,[8],0.13 µM (active)
same,Potency,[10],2.91 µM (active)
O=C(CCCN1CC=C(n2c(=O)[nH]c3ccccc32)CC1)c1ccc(F)cc1,max response,[8],-30.7%
same,max response,[10],-9.03% and -18.9%
CC(=O)O[C@]1(C(C)=O)CC[C@H]2[C@@H]3C=C(C)C4=CC(=O)CC[C@]4(C)[C@H]3CC[C@@]21C,max response,[8],-4.16%
same,max response,[10],-4.96%
CCc1cc(Cl)c(OC)c(C(=O)NC[C@@H]2CCCN2CC)c1O,max response,[8],3.41%
same,outcome,[10],inactive
CC[N+](C)(CC)CCOC(=O)C(O)(c1ccccc1)C1CCCCC1 (stereo unspecified),Potency,[1],inactive
same,Potency,[2],inactive
same,Potency,[3],inactive
same,Potency,[4],inactive
same,Potency,[5],inactive
same,Potency,[6],inactive
same,max response,[8],-11.2%
same,outcome,[10],inactive
NC(=O)n1c(O)c(C(=O)c2cccs2)c2cc(Cl)ccc21,Potency,[1],inactive
same,Potency,[2],inactive
same,Potency,[3],inactive
same,Potency,[4],inactive
same,Potency,[5],inactive
same,Potency,[6],inactive
same,max response,[8],4.52%
same,outcome,[10],inactive
C[N+]1(CC2COC(c3ccccc3)(C3CCCCC3)O2)CCCCC1 (stereo unspecified),Potency,[1],4260 nM (active)
same,Potency,[2],6.31 µM (active)
same,Potency,[3],7.08 µM (active)
same,Potency,[4],6.31 µM (active)
same,Potency,[5],5010 nM (active)
same,Potency,[6],5010 nM (active)
same,Potency,[7],5.36 µM (active)
same,max response,[8],-1.29%
same,max response,[10],3.15%
CCN(CC)CCOC(=O)C(Cc1cccc2ccccc12)CC1CCCO1 (stereo unspecified),max response,[8],-0.146%
same,outcome,[10],inactive
CCCCC(CC)CN1CN(CC(CC)CCCC)CC(C)(N)C1 (stereo unspecified),max response,[8],-21.5%
same,max response,[10],-10.2%
O=C(Nc1ccccc1)OCC(CN1CCCCC1)OC(=O)Nc1ccccc1 (stereo unspecified),max response,[8],-24%
same,outcome,[10],inactive
